Laboratory results as given in PubChem BioAssay (Tox21).
Inconclusive results are not listed. The source made the active and inactive calls. Unless noted, calls come from the whole dose curve; as a rule, active = well fitted curve in the direction sought with a large enough effect in the repeat runs; inconclusive = weak or mixed curves; inactive = no such curve, though single readings can be large; an effect the other way counts as inactive or inconclusive.

What was measured:
[1] = target: Estrogen receptor beta (Homo sapiens) (UniProt Q92731); test: qHTS assay to identify small molecule agonists of the estrogen receptor beta (ER-beta) signaling pathway (AID 1259377; active = well fitted activation curve with a large enough effect in the signal ratio in the repeat runs, not every such curve was filed as active; the % refers to the signal ratio)
Outline: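 Ratiometric beta-lactamase FRET read-out came after 2 h substrate loading at room temperature. It followed 16 h compound treatment at 37C of GripTite HEK293T cells carrying a UAS-bla reporter, plated in 2% charcoal-stripped FBS medium.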

[2] = target: Estrogen receptor beta (Homo sapiens) (UniProt Q92731); test: qHTS assay to identify small molecule antagonists of the estrogen receptor beta (ER-beta) signaling pathway (AID 1259378; active = well fitted inhibition curve with a large enough effect in the signal ratio in the repeat runs, not every such curve was filed as active; the % refers to the signal ratio)
Outline: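 ER-beta-UAS-bla HEK293T (GripTite) cells in 2% charcoal-stripped FBS medium were preincubated 6 hr at 37C, dosed with compound, then stimulated with 1 nM E2 (final) for 16 hr; beta-lactamase reporter read by B/G FRET fluorescence after 2 hr substrate loading.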

[3] = qHTS assay to identify small molecule agonists of the androgen receptor (AR) signaling pathway in the presence of an antagonist - cell viability counter screen (AID 1259379);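 note: MDA-kb2 human breast cancer cells carrying an MMTV luciferase reporter; series mostly up to about 92 µM; nearly all actives have a fitted effect of over 25% in size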
Outline: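 Fluorescence from CellTiter-Fluor, added after 15 hr and read 1 hr later, gave cell viability. Cells were MDA-kb2 exposed to compounds (15 concentrations) in the presence of 3.0uM nilutamide at 37C, 0% CO2.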

[4] = qHTS assay to identify small molecule agonists of the estrogen receptor beta (ER-beta) signaling pathway - cell viability counter screen (AID 1259380); note: nearly all actives have a fitted effect of over 30% in size
Outline: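 Same-well viability counter screen. Cells: ER-beta-UAS-bla HEK293T, plated 6 hr before compound, in 2% charcoal-stripped FBS. Compound exposure 16 hr, 37C; viability by CellTiter-Glo luminescence after 30 min at room temperature.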

[5] = qHTS assay to identify small molecule antagonists of the estrogen receptor beta (ER-beta) signaling pathway - cell viability counter screen (AID 1259382); note: series mostly up to about 92 µM; nearly all actives have a fitted effect of over 55% in size
Outline: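 Following a 6 hr plating period, HEK293T cells carrying a UAS-driven beta-lactamase reporter under ER-beta control received compounds and 1nM E2 (final). After 16 hr at 37C and 2 hr substrate loading, CellTiter-Glo luminescence indicated viability.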

[6] = target: Estrogen receptor (Homo sapiens) (UniProt P03372); test: qHTS assay to identify small molecule agonists of the estrogen receptor alpha (ER-alpha) signaling pathway in the presence of an antagonist (AID 1259383; calls by dose curve; note: top concentration of the series differs between compounds; nearly all actives have a fitted effect of over 15% in size)
Outline: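 Cells are hormone-deprived for 5 days (charcoal-stripped FBS, no phenol red), plated for 24hr, spiked with 10.0nM ICI-182,780, then dosed at 15 concentrations. After 22hr at 37C, ONE-Glo luminescence reports ERE-luciferase activity.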

[7] = qHTS assay to identify small molecule agonists or antagonists of the thyroid stimulating hormone receptor (TSHR) signaling pathway - wild type cell line counter screen (AID 1259384; calls by dose curve)
Outline: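 Wild-type HEK293 cells were plated 18 h at 37 C/5% CO2, pin-dosed with compound plus Ro20-1724 medium, held 30 min at room temperature, then given cAMP-d2 and anti-cAMP-cryptate; fluorescence was read after 1 h. Fifteen concentrations, triplicate.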

[8] = target: Thyrotropin receptor (Homo sapiens) (UniProt P16473); test: qHTS assay to identify small molecule antagonists of the thyroid stimulating hormone receptor (TSHR) signaling pathway (AID 1259385; calls by dose curve; note: nearly all actives have a fitted effect of over 20% in size)
Outline: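 TSHR-HEK293 cells were plated and held 18 h at 37C/5% CO2, then given compound plus Ro20-1724 and stimulated with TSH at 1.5 ng/mL final. After 30 min at room temperature, cAMP was detected with cAMP-d2/anti-cAMP-cryptate (1 h) by fluorescence.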

[9] = qHTS assay to identify small molecule agonists of the estrogen receptor alpha (ER-alpha) signaling pathway in the presence of an antagonist - cell viability counter screen (AID 1259386);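 note: series mostly up to about 92 µM; cells exposed to compounds for 22 h at 37 °C before the viability read; nearly all actives have a fitted effect of over 30% in size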
Outline: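 Cells are starved of estrogens for 5 days in charcoal-stripped serum, seeded for 24hr and co-treated with ICI-182,780 (10.0nM final) and test compounds. After 22hr at 37C, viability is read as CellTiter-Fluor fluorescence.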

[10] = target: Progesterone receptor (Homo sapiens) (UniProt P06401); test: qHTS assay to identify small molecule agonists of the progesterone receptor (PR) signaling pathway (AID 1346784; calls by dose curve; note: nearly all actives have a fitted effect of over 30% in size)
Outline: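 Agonist qHTS: compounds pinned onto 3,000 PR-UAS-bla HEK 293T cells per well in charcoal-stripped serum medium, 16hr at 37C, then beta-lactamase activity measured by LiveBLAzer FRET fluorescence after 2 hours at room temperature.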

[11] = target: Progesterone receptor (Homo sapiens) (UniProt P06401); test: qHTS assay to identify small molecule antagonists of the progesterone receptor (PR) signaling pathway (AID 1346795; active = well fitted inhibition curve with a large enough effect in the signal ratio in the repeat runs, not every such curve was filed as active; the % refers to the signal ratio)
Outline: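 Antagonist mode with agonist R5020 at 1 nM final and 16 hr incubation at 37C. Reporter was beta-lactamase driven by UAS in HEK293T (PR-UAS-bla), 2% charcoal-stripped serum; signal from LiveBLAzer FRET substrate, 2 hr at room temperature.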

[12] = qHTS assay to identify small molecule antagonists of the progesterone receptor (PR) signaling pathway - cell viability counter screen (AID 1346798); note: series mostly up to about 92 µM; nearly all actives have a fitted effect of over 50% in size
Outline: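 Cytotoxicity read as CellTiter-Glo luminescence (30 min, room temperature) in the same wells as the beta-lactamase readout. HEK293T PR-UAS-bla cells in charcoal-stripped 2% FBS received compound and R5020, then 16 h at 37C, 5% CO2.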

[13] = qHTS assay to identify small molecule agonists of the progesterone receptor (PR) signaling pathway - cell viability counter screen (AID 1346799; calls by dose curve; note: nearly all actives have a fitted effect of over 45% in size)
Outline: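 Cytotoxicity measured by CellTiter-Glo luminescence (30 min, RT) in the same wells as the PR beta-lactamase agonist read. Those HEK293T cells had 16 h compound treatment at 37 C in 2% charcoal-stripped FBS medium.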

[14] = qHTS assay to identify small molecule antagonists of the TGF-beta/Smad signaling pathway - cell viability counter screen (AID 1346824); note: nearly all actives have a fitted effect of over 50% in size
Outline: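 SBE-bla HEK 293T cells were plated overnight at 37 C, then given compounds in DMSO plus TGF-beta1 (added as 0.25 ng/mL solution) for 5 hr. After the bla read, CellTiter-Glo was added to the same wells and luminescence read after 30 min at room temperature.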

[15] = qHTS assay to identify small molecule agonists of the TGF-beta/Smad signaling pathway - cell viability counter screen (AID 1346829); note: top concentration of the series differs between compounds; nearly all actives have a fitted effect of over 45% in size
Outline: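 Luminescence from CellTiter-Glo, read after a 30 min room-temperature incubation, gives cell viability of SBE-bla HEK 293T cells treated 5 hr with compounds at 37 C.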

[16] = qHTS assay to identify small molecule agonists of the TGF-beta/Smad signaling pathway (AID 1346859; active = well fitted activation curve with a large enough effect in the signal ratio in the repeat runs, not every such curve was filed as active; the % refers to the signal ratio; note: series mostly up to about 77 µM)
Outline: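 Fluorescence (ex 405 nm; em 460 and 530 nm) was read 2 h after LiveBLAzer FRET substrate at RT. The preceding compound treatment of overnight-plated SBE-bla HEK293T cells lasted 5 h at 37 C.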

[17] = target: Thyrotropin-releasing hormone receptor (Homo sapiens) (UniProt P34981); test: qHTS assay to identify small molecule antagonists of the thyrotropin-releasing hormone receptor (TRHR) signaling pathway (AID 1346877; active = well fitted inhibition curve with a large enough effect in the repeat runs, not every such curve was filed as active; note: series mostly up to about 51 µM)
Outline: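 Cells (TRHR-HEK293) are plated and kept 18 h at 37 °C/5% CO2. A calcium-sensitive dye is added for 2 h, compound follows for 5 min at room temperature, and TRH is then given at 1 nM final.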

[18] = target: Thyrotropin-releasing hormone receptor (Homo sapiens) (UniProt P34981); test: qHTS assay to identify small molecule agonists of the thyrotropin-releasing hormone receptor (TRHR) signaling pathway (AID 1346891; calls by dose curve; note: series mostly up to about 58 µM)
Outline: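 Agonist-mode intracellular calcium readout: kinetic fluorescence over 3 min at 1 s intervals after compound addition to TRHR-HEK293 cells (18 h seeded, 2 h dye-loaded at 37 C). Fifteen concentrations, triplicates.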

[19] = Human pregnane X receptor (PXR) small molecule agonists, qHTS cell viability counter screen (AID 1346977); note: nearly all actives have a fitted effect of over 50% in size
Outline: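 Same-well viability read: CellTiter-Fluor added after 23 hr compound exposure, fluorescence measured 1 hr later. Cells were PXR-Luc HepG2 seeded at 2,000/well in 5% charcoal-stripped FBS medium, rested 5 hr before dosing at 37 C.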

[20] = target: Androgen receptor (Homo sapiens) (UniProt P10275); test: qHTS assay to identify small molecule agonists of the androgen receptor (AR) signaling pathway in the presence of an antagonist (AID 1259381; calls by dose curve; note: nearly all actives have a fitted effect of over 15% in size)
Outline: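 Cells are MDA-kb2 (human breast carcinoma, MMTV-luc, AR/GR responsive). Nilutamide is present at 3.0uM final throughout; compounds are added at 15 concentrations and incubated 16hr at 37C before ONE-Glo luminescence detection.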

Measured: Potency

Sequence of Estrogen receptor beta (Homo sapiens) (Q92731 whole entry, looked up): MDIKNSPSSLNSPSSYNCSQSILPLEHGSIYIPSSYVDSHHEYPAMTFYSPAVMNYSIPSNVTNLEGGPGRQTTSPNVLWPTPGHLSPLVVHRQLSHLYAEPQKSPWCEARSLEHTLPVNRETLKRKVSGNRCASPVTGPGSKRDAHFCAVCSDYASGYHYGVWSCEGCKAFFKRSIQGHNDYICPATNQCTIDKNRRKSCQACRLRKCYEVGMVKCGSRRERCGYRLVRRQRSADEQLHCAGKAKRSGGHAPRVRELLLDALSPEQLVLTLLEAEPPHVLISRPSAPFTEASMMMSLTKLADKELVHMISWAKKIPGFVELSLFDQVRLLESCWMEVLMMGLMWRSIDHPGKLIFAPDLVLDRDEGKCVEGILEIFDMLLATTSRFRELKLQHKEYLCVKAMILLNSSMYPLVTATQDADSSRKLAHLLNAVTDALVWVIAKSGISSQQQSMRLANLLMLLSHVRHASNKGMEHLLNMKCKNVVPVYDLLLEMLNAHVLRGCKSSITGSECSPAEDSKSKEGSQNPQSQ
Sequence of Thyrotropin receptor (Homo sapiens) (P16473 whole entry, looked up): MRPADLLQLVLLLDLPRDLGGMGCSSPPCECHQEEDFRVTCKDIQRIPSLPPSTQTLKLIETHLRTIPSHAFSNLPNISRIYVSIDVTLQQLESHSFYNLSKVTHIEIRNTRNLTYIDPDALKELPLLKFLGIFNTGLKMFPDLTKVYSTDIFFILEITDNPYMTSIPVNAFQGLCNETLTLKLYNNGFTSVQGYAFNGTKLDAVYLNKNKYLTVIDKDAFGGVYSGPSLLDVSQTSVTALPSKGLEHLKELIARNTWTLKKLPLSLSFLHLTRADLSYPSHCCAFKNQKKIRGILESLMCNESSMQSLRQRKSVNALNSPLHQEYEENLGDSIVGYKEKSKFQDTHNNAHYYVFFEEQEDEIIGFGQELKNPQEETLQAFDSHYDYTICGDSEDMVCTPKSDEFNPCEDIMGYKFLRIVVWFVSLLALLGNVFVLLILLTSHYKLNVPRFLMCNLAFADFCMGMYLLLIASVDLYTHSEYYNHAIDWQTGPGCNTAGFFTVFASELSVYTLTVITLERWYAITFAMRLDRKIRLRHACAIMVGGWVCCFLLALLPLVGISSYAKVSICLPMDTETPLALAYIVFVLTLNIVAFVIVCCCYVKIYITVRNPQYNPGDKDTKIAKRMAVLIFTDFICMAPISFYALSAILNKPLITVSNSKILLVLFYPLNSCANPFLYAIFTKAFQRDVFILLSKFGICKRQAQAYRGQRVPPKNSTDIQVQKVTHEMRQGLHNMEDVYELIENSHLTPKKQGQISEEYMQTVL
Sequence of Thyrotropin-releasing hormone receptor (Homo sapiens) (P34981 whole entry, looked up): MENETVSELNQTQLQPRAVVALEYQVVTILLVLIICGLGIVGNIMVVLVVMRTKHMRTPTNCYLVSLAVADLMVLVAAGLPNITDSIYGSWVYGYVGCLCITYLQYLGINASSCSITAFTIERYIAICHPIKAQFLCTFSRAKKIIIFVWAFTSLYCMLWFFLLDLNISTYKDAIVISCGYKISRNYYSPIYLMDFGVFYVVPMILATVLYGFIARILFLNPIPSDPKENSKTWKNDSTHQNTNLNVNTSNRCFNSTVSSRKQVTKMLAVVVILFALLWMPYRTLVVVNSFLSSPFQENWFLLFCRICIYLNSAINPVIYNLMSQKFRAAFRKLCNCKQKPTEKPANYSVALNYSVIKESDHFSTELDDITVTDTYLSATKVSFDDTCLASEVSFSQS
Sequence of Progesterone receptor (Homo sapiens) (P06401 whole entry, looked up): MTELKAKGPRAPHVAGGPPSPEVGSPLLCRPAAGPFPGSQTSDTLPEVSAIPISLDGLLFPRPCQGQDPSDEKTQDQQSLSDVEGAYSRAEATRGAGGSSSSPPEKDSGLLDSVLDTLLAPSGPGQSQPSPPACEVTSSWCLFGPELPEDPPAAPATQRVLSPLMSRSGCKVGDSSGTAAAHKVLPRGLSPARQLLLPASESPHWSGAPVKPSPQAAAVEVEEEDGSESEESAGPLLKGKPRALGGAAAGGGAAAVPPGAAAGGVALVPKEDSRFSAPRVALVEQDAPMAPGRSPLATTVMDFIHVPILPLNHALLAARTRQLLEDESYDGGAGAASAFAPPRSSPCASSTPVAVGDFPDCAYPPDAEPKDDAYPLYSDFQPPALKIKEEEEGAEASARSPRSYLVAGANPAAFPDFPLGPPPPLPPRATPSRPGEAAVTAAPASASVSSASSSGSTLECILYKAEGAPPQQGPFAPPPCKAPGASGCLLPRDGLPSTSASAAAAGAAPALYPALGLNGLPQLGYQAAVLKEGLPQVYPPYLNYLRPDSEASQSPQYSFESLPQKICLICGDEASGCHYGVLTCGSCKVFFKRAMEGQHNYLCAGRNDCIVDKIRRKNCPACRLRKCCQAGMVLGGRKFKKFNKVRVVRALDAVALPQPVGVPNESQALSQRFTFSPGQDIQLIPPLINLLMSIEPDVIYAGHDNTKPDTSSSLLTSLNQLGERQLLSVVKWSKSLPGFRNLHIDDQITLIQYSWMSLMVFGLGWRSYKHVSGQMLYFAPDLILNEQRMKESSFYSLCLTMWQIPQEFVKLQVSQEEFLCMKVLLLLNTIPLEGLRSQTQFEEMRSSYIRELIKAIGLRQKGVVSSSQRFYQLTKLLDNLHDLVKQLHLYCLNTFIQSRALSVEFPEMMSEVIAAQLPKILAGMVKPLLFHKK
Sequence of Estrogen receptor (Homo sapiens) (P03372 whole entry, looked up): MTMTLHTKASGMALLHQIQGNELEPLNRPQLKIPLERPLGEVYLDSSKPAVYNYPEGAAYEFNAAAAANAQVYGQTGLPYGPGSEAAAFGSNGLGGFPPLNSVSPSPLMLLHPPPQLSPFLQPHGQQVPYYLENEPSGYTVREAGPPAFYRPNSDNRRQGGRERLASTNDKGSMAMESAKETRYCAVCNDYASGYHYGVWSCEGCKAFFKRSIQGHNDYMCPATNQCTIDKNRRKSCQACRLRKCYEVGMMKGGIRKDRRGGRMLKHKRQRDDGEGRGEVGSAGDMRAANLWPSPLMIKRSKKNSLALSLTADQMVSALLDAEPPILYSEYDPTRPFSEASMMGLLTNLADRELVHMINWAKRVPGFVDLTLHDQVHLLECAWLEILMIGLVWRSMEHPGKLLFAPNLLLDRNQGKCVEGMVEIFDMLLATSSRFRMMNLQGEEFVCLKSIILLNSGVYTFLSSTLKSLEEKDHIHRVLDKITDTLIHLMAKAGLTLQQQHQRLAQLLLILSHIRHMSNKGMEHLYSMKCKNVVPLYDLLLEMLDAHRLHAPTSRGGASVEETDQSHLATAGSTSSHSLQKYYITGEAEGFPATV
Sequence of Androgen receptor (Homo sapiens) (P10275 whole entry, looked up): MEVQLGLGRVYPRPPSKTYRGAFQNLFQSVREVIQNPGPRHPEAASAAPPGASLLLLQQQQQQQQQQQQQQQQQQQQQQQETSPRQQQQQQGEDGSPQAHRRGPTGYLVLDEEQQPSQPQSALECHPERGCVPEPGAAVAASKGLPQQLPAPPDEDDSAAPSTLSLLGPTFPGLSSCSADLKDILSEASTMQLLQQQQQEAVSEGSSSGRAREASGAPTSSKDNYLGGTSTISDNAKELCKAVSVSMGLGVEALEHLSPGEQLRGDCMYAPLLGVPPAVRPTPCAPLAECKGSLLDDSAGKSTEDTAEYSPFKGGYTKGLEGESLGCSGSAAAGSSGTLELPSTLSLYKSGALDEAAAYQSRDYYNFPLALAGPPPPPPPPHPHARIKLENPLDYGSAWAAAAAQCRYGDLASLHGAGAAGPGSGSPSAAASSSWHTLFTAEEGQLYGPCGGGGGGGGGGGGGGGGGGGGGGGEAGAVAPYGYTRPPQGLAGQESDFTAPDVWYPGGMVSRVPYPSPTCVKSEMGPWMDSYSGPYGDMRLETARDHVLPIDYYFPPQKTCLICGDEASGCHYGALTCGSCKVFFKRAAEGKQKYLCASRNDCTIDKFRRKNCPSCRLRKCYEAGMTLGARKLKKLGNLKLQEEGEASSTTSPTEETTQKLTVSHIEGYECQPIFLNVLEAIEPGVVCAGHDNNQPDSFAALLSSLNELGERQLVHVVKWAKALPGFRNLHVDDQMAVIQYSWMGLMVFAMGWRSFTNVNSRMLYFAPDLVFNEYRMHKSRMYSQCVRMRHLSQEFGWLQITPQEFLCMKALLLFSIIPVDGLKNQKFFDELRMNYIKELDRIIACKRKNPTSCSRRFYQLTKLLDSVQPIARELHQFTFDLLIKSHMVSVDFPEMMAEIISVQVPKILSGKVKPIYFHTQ

C#CC(O)CCC (stereo not given)
not listed: [20]
inactive: all other assays above

CC(C)CCOCCC(C)C
not listed: [6] | [12] | [17] | [18]
inactive: all other assays above

C=C(C)CCCC
inactive: all assays above
